Laboratory results reported in the supplement of paper PMC10338343.
± gives the standard deviation.

These sequences were tested on MILI (PIWIL2) piRISC loaded with L1MC piRNA (26 nt) (assay: pre-steady-state target cleavage rate (min^-1); guide: L1MC piRNA 5'p-UAACUAAAUACUAUGCAAGCUGUAGG; MIWI and MILI are mouse PIWI proteins and EfPiwi is from a freshwater sponge; tags in brackets are library labels; higher = faster piRNA-guided slicing of the target). Conditions: auxiliary factor: 500 nM mouse GTSF1.
In short: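 At 33 °C in HEPES–potassium acetate buffer, a transcribed, DNA-blocked target RNA library […] was exposed for 0–8 or 0–960 min to 1 nM active affinity-purified piRISC carrying a single synthetic guide, with or without 500 nM GTSF1 partner protein. Uncleaved targets were sequenced and normalised to depth and to weakly complementary targets. With three trials pooled and k3 capped at 0.0001 min^-1, a burst-and-steady-state fit produced the pre-steady-state cleavage rate.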
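Note: 1 nM active piRISC with 0.1 nM target library at 33 °C single turnover.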

Row | Sequence | pre-steady-state target cleavage rate
1 | UCCUGGUACAGCUUGCAUAGUAUUUAAUUA | 0.0793 ± 0.022
2 | UCCUGGAUCAGCAUGCAUAGUAUUUUGUUA | 0.16 ± 0.021
3 | UCCUGGAUGUCGUUGCAAAGUAUUUAGUUA | 0.0181 ± 0.0047
4 | UCCUGGAUGUCCUUGCAAAGUAUAUAGUUA | 0.0544 ± 0.014
5 | UCCUGGAUGUCGAUGCAUAGUACUUUAGUUA | 0.0153 ± 0.0039
6 | UCCUGGAUGUCGAUGCAUAGUAGUUAGUUA | 0.0193 ± 0.005
7 | UCCUGGUACAGCUUGCAUAGUUAUUUAGUUA | 0.0143 ± 0.0076
8 | UCCUGGAUGUCGAUGCAUCGUAUUUAGUUA | 0.0238 ± 0.0073
9 | UCCUGCUACAGACUUGCAUAGUAUUUAGUUA | 0.169 ± 0.018
10 | UCCUGGAUGUGCUUGAAUAGUAUUUAGUUA | 0.127 ± 0.013
11 | UCCUGGAUCAGCUAGCAUAGUAUUUAGAUA | 0.0957 ± 0.019
12 | UCCUGGAUCAUGCUUGCAUAGUAUUUAGUUA | 0.18 ± 0.019
13 | UCCUGGAUGUCCUUGCAUAGUAUAUUAGUUA | 0.188 ± 0.034
14 | UCCUGGUACUGCUUGGAUAGUAUUUAGUUA | 0.179 ± 0.029
15 | UCCUGGAUGUCCUUGCAUAGUAUUCAGUUA | 0.0755 ± 0.018
16 | UCCUGGAUGUGCUUGCAAAGUAUAUAGUUA | 0.0264 ± 0.0072
17 | UCCUGGAUCACCUUGCAAAGUAUUUAGUUA | 0.0687 ± 0.012
18 | UCCUGCUACAGCUUGCAUAGUAUUUAGUUC [g2:g25:cont:t1C] | 0.317 ± 0.021
19 | UCCUGGUACAGCUUGCAUAGAAAUUAGUUA | 0.0374 ± 0.011
20 | UCCUCCUACAGCUUGCAUAGUAUCUUAGUUA | 0.285 ± 0.022

Row | Sequence | pre-steady-state target cleavage rate
21 | UCCUGGUACAGCUUCGAUAGUAUUUAGUAA | 0.26 ± 0.046
22 | UCCUGGAACAGCUUGCAUUGUAUAUAGUUA | 0.149 ± 0.017
23 | UCCUGGAUGUGCUUGCAUAGUUAUUUAGUUA | 0.0061 ± 0.0048
24 | UCCUGGAUGUCUUUGCAUAGUAUUUAGUUA | 0.119 ± 0.015
25 | UCCUGGAACAGCUAGCAUUGUAUUUAGUUA | 0.164 ± 0.013
26 | UCCUCGUACAGCUUGCAUAGUAUUAAGUUA | 0.214 ± 0.022
27 | UCCUGGAUGUGCUUGCAUAGUAUUCUAGUUA | 0.193 ± 0.045
28 | UCCUGGAUGUGCUUGCUAUGUAUUUAGUUA | 0.00774 ± 0.0037
29 | UCCUGGUACAGGAAGCAUAGUAUUUAGUAA | 0.167 ± 0.023
30 | UCCUGGAACAGCUUCGUUAGUAUUUAGUUA | 0.181 ± 0.013
31 | UCCUGGAUGUGCUUGGUUAGUAUUUAGUAA | 0.149 ± 0.026
32 | UCCUGGAUCAGCUUGCUUUGUAUUUAGUUA | 0.11 ± 0.015
33 | UCCUGGAACAGCUUGCAUAGUCAUUUAGUUA | 0.0205 ± 0.008
34 | UCCUGGUACAGCUAGCAUAGUAUUAAGUUA | 0.198 ± 0.032
35 | UCCUGGUAGAGCAUGCAUAGUAUUUAGUUA | 0.196 ± 0.018
36 | UCCUGGAUGUCCUUGCAUAGUAAUAAGUUA | 0.0367 ± 0.013
37 | UCCUGGUACAGCAACCAUAGUAUUUAGUUA | 0.286 ± 0.042
38 | UCCUGGAUGUCCUUGCAUUGUAUUUAGUUA | 0.0543 ± 0.012
39 | UCCUGGAUGUCCUUGCAAAGUUUUUAGUUA | 0.0117 ± 0.0048
40 | UCCUGGAUGUGCUUGCAAUGUAUUUAGUAA | 0.0131 ± 0.0037

Same assay, conditions: auxiliary factor: none (no GTSF1)

Row | Sequence | pre-steady-state target cleavage rate
41 | UCCUGGUACAGCUUGCAUAGUAUUUAAUUA | 0.00528 ± 0.0035
42 | UCCUGGAUCAGCAUGCAUAGUAUUUUGUUA | 0.00405 ± 0.0024
43 | UCCUGGAUGUCGUUGCAAAGUAUUUAGUUA | 0.00739 ± 0.0022
44 | UCCUGGAUGUCCUUGCAAAGUAUAUAGUUA | 0.00539 ± 0.002
45 | UCCUGGAUGUCGAUGCAUAGUACUUUAGUUA | 0.00479 ± 0.0029
46 | UCCUGGAUGUCGAUGCAUAGUAGUUAGUUA | 0.00415 ± 0.0021
47 | UCCUGGUACAGCUUGCAUAGUUAUUUAGUUA | 0.00549 ± 0.0044
48 | UCCUGGAUGUCGAUGCAUCGUAUUUAGUUA | 0.00865 ± 0.0025
49 | UCCUGCUACAGACUUGCAUAGUAUUUAGUUA | 0.00767 ± 0.0021
50 | UCCUGGAUGUGCUUGAAUAGUAUUUAGUUA | 0.00936 ± 0.0025
51 | UCCUGGAUCAGCUAGCAUAGUAUUUAGAUA | 0.00275 ± 0.0026
52 | UCCUGGAUCAUGCUUGCAUAGUAUUUAGUUA | 0.00983 ± 0.0024
53 | UCCUGGAUGUCCUUGCAUAGUAUAUUAGUUA | 0.00666 ± 0.0032
54 | UCCUGGUACUGCUUGGAUAGUAUUUAGUUA | 0.00767 ± 0.0042
55 | UCCUGGAUGUCCUUGCAUAGUAUUCAGUUA | 0.00338 ± 0.0028
56 | UCCUGGAUGUGCUUGCAAAGUAUAUAGUUA | 0.00311 ± 0.0024
57 | UCCUGGAUCACCUUGCAAAGUAUUUAGUUA | 0.0045 ± 0.0025
58 | UCCUGCUACAGCUUGCAUAGUAUUUAGUUC [g2:g25:cont:t1C] | 0.0145 ± 0.0033
59 | UCCUGGUACAGCUUGCAUAGAAAUUAGUUA | 0.00311 ± 0.0031
60 | UCCUCCUACAGCUUGCAUAGUAUCUUAGUUA | 0.00811 ± 0.0026

Row | Sequence | pre-steady-state target cleavage rate
61 | UCCUGGUACAGCUUCGAUAGUAUUUAGUAA | 0.00305 ± 0.0029
62 | UCCUGGAACAGCUUGCAUUGUAUAUAGUUA | 0.00496 ± 0.0025
63 | UCCUGGAUGUGCUUGCAUAGUUAUUUAGUUA | 0.00419 ± 0.0033
64 | UCCUGGAUGUCUUUGCAUAGUAUUUAGUUA | 0.0125 ± 0.0027
65 | UCCUGGAACAGCUAGCAUUGUAUUUAGUUA | 0.0074 ± 0.0021
66 | UCCUCGUACAGCUUGCAUAGUAUUAAGUUA | 0.00547 ± 0.0019
67 | UCCUGGAUGUGCUUGCAUAGUAUUCUAGUUA | 0.00428 ± 0.0034
68 | UCCUGGAUGUGCUUGCUAUGUAUUUAGUUA | 0.00498 ± 0.0024
69 | UCCUGGUACAGGAAGCAUAGUAUUUAGUAA | 0.00332 ± 0.0019
70 | UCCUGGAACAGCUUCGUUAGUAUUUAGUUA | 0.00414 ± 0.0022
71 | UCCUGGAUGUGCUUGGUUAGUAUUUAGUAA | 0.0127 ± 0.003
72 | UCCUGGAUCAGCUUGCUUUGUAUUUAGUUA | 0.0038 ± 0.0028
73 | UCCUGGAACAGCUUGCAUAGUCAUUUAGUUA | 0.00479 ± 0.0022
74 | UCCUGGUACAGCUAGCAUAGUAUUAAGUUA | 0.00537 ± 0.0026
75 | UCCUGGUAGAGCAUGCAUAGUAUUUAGUUA | 0.0109 ± 0.0033
76 | UCCUGGAUGUCCUUGCAUAGUAAUAAGUUA | 0.00284 ± 0.0025
77 | UCCUGGUACAGCAACCAUAGUAUUUAGUUA | 0.00442 ± 0.0027
78 | UCCUGGAUGUCCUUGCAUUGUAUUUAGUUA | 0.00683 ± 0.002
79 | UCCUGGAUGUCCUUGCAAAGUUUUUAGUUA | 0.00553 ± 0.0019
80 | UCCUGGAUGUGCUUGCAAUGUAUUUAGUAA | 0.00545 ± 0.0027
